# Results: PubChem BioAssay AID1259374 (The Scripps Research Institute Molecular Screening Center, 2018)
# Hit rate of the full screen: of about 650,000 compounds, about 5,900 (0.91%) were called active. Rule as the data show it: active = inhibition above about 50%; inactive = the rest. The list comes from a sample in which actives are over-represented; it also holds similar structures and randomly drawn compounds.
# Target: Microphthalmia-associated transcription factor (Homo sapiens) (UniProt O75030)
# Sequence (O75030 whole entry, looked up): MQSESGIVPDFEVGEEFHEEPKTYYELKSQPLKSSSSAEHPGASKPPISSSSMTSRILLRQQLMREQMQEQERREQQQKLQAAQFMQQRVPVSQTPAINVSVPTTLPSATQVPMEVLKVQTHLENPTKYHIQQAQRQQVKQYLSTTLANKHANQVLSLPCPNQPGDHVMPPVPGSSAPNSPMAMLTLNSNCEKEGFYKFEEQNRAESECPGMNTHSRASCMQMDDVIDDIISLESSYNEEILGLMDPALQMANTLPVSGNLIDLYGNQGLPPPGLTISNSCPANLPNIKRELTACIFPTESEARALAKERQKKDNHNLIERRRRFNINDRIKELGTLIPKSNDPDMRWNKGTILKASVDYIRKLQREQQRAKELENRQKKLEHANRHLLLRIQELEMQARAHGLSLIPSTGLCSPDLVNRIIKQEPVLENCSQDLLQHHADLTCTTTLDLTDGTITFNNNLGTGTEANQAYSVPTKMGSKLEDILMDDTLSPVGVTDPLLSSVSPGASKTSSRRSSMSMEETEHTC
# Assay: MITF inhibitors, primary screen, biochemical, AlphaScreen, human (AID 1259374);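 also: 0% = vehicle wells with protein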
# Conditions: AlphaScreen MITF homodimerization, bead proximity signal; at 2.6 µM; active compounds read high
row,Compound,inhibition
1,CCN1CCN(CC(=O)N/N=C/c2cccc(Cl)c2)CC1,57.4% (active)
2,O=C(Cc1ccc(F)cc1)Nc1cnn(-c2cccc(C(=O)Nc3ccc(N4CCOCC4)cc3)c2)c1,-19.1% (inactive)
3,O=C(Nc1ccc(-c2cn3ccccc3n2)cc1)c1ccc(Br)o1,11.4% (inactive)
4,CCOc1cc(CN2CCN(Cc3cc(OC)cc(OC)c3)C(CCO)C2)ccc1OC (stereo not given),0.98% (inactive)
5,COc1ccc(Cc2nnc(N/N=C/c3ccccc3O)[nH]c2=O)cc1OC,112% (active)
6,COc1cc(NC(=O)CSc2nnc(-c3ccoc3C)n2CC(C)C)cc(OC)c1,9.5% (inactive)
7,O=C(c1ccc(-n2c(=S)[nH]c3ccccc3c2=O)cc1)N1CCN(C2CCCCC2)CC1,6.86% (inactive)
8,CCN(Cc1ccccc1)Cc1ccc([N+](=O)[O-])cc1,60% (active)
9,Cc1ccccc1C(=O)Nc1ccc(S(=O)(=O)NCc2ccccc2)cc1,5.75% (inactive)
10,OC[C@@H]1CCCN1Cc1nc(-c2ccccn2)no1,7.1% (inactive)
11,CCN(CCCNC(=O)CCCn1c(=S)[nH]c2cc3c(cc2c1=O)OCO3)c1cccc(C)c1,2.49% (inactive)
12,O=C(NC1CSC/C1=N\Nc1cc([N+](=O)[O-])cc([N+](=O)[O-])c1)c1ccccc1 (stereo not given),18% (inactive)
13,COc1ccc(C2CC(=O)C3=C(C2)Nc2ccccc2N(C(=O)c2ccc(Cl)c(Cl)c2)C3c2ccc(C)cc2)cc1 (stereo not given),-2.68% (inactive)
14,Cc1ccc2[nH]c3nc(N/N=C/c4ccc(N(C)C)cc4)nnc3c2c1,15.6% (inactive)
15,Cc1ccc(OCCCNC2CCCC2)c(I)c1,29.7% (inactive)
16,CC(=O)Nc1cccc(NC(=O)Cn2cnc3c(nnn3Cc3ccccc3F)c2=O)c1,11.8% (inactive)
17,CCOc1cc(CN2CCN(Cc3ccccn3)CC2)ccc1OC,62.3% (active)
18,CC1CN(C(=O)COC(=O)c2cc(O)c(O)c(O)c2)CC(C)O1 (stereo not given),54.2% (active)
19,COc1cc(OC)c(OC)cc1CN1CCN(c2ccccc2F)CC1,24.1% (inactive)
20,COc1ccc(OC(=O)c2cccc(C(=O)OC(C)C)n2)cc1,7.42% (inactive)

row,Compound,inhibition
1,COc1ccc2c(c1)CC(C(=O)Nc1ccc(-c3cn[nH]c3)cc1C(=O)NCc1ccccc1)CO2 (stereo not given),24.1% (inactive)
2,COc1ccccc1/C=C(/C#N)c1nc2ccccc2[nH]1,11.1% (inactive)
3,Cc1ccc(-c2n[nH]c(CNC(=O)c3cnccn3)n2)cc1,1.68% (inactive)
4,O=C(CCc1ccc2c(c1)OCO2)N1CCC(c2[nH]ncc2-c2ccccc2)CC1,-0.09% (inactive)
5,Cn1c(=NC(=O)CCOc2ccccc2)sc2cc(Br)ccc21,3.97% (inactive)
6,c1ccc(CN2CCN(Cc3ccco3)CC2)cc1,12.7% (inactive)
7,O=[N+]([O-])c1ccccc1CN1CCN(Cc2ccccc2C(F)(F)F)CC1,67.3% (active)
8,Cc1ccc(C(C)C)c(OCCCn2ccnc2)c1,9.69% (inactive)
9,O=C(Nc1cncc(-c2ccncc2)c1)C1COc2cc3ccccc3cc2O1 (stereo not given),3.75% (inactive)
10,CCOc1ccc(-c2cc(N)n(S(=O)(=O)c3ccc(C)cc3)n2)cc1,-6.9% (inactive)
11,Cc1ccc(C)c(OCCN2CCOCC2)c1C,54.9% (active)
12,Nc1cccc(-c2ccc(C(=O)Nc3ccc(N4CCOCC4)cc3)s2)c1,13.4% (inactive)
13,COc1ccc(C2=NN(c3nc(-c4ccccc4)c4cc(Cl)ccc4n3)C(c3ccc([N+](=O)[O-])cc3)C2)cc1 (stereo not given),-4.92% (inactive)
14,Cn1c(=O)c2c(nc(N3CCCCC3)n2CCNC2=NCCCCC2)n(C)c1=O,0.31% (inactive)
15,CCOc1ccc(CN2CCN(Cc3cc(OC)ccc3O)CC2)cc1,20.6% (inactive)
16,C=CCNC(=O)C(=O)Nc1cc(C)ccc1OC,12.4% (inactive)
17,Cc1c(Cl)cccc1NC(=O)c1cc(S(=O)(=O)N2CCC(C)CC2)ccc1F,1.77% (inactive)
18,Cn1ccnc1SCc1cc(=O)c(OC(=O)c2ccccc2I)co1,-3.29% (inactive)
19,COc1cccc(OC)c1C(=O)NNC(=O)c1cccc(C)c1O,-15.2% (inactive)
20,CCc1nnc(NC(=O)CSc2nnc(-c3ccccn3)n2-c2ccccc2C)s1,1.39% (inactive)

row,Compound,inhibition
1,O=C(C1CCN(Cc2nc3ccccc3[nH]2)CC1)N1CCN(c2ccccn2)CC1,51.4% (active)
2,O=C1N[C@H](Cc2ccc(O)cc2)C(=O)N2CCN(C(=O)c3ccccc3Cl)C[C@H]12,-6.27% (inactive)
3,CCOc1ccccc1NC(=O)c1ccccc1NC(=O)c1ccc(OC)cc1,-3.48% (inactive)
4,Cc1[nH]c2ccccc2c1CN1CCN(Cc2ccc3c(c2)OCO3)CC1,38.3% (inactive)
5,Cc1ccccc1NC(=O)NCCOc1cc(N2CCCC2)ncn1,63.9% (active)
6,CC(C)(C)c1ccc(OCC(=O)OCC(=O)Nc2sc3c(c2C(N)=O)CCC3)cc1,0.98% (inactive)
7,N#Cc1cc2cc3c(cc2nc1SCC(=O)Nc1nccs1)OCO3,5.9% (inactive)
8,COc1ccc(N2CCN(Cc3coc4ccc(Cl)cc4c3=O)CC2)cc1,10.4% (inactive)
9,O=C(CCN1C(=O)/C(=C\c2ccco2)SC1=S)Nc1cccc(C(=O)O)c1,2.65% (inactive)
10,Cn1c(=O)oc2cc(S(=O)(=O)N3CCC(C(=O)NCCC4=CCCCC4)CC3)ccc21,-12.8% (inactive)
11,Cc1ccc(C(C)C)c(OCc2n[nH]c(=S)n2C)c1,2.35% (inactive)
12,CCOc1cccc(C2C(C(=O)OCCOc3ccccc3)=C(C)NC3=C2C(=O)CCC3)c1 (stereo not given),59.2% (active)
13,CCN1CCN(CC(=O)Nc2ccc(N(CC)CC)cc2C)CC1,70.1% (active)
14,C[C@@H]1CN(Cc2nnnn2CC(=O)N2CCc3ccccc3C2)C[C@H](C)O1,12.1% (inactive)
15,O=C1NC(=S)N(Cc2ccco2)C(=O)/C1=C\c1ccc(N2CCOCC2)cc1,75.1% (active)
16,COc1cc(CN2CCN(Cc3cc(OC)c(OC)cc3OC)CC2)cc(OC)c1,75.9% (active)
17,CCS(=O)(=O)N1CCN(C2CCCCC2C)CC1 (stereo not given),51.2% (active)
18,COc1ccc(C(=O)N2CCc3c(nc(C)[nH]c3=O)C2)cc1Cn1nc(C)cc1C,4.03% (inactive)
19,CCCCC(=O)NC(c1ccco1)c1ccc2cccnc2c1O (stereo not given),33% (inactive)
20,COCCNCC(=O)Nc1cccc(C)c1C,-3.31% (inactive)
